# IDE exosite inh: exo-site inhibitors of human insulin-degrading enzyme. P14735. purified IDE, FL-6b probe fluorescence polarization; stronger effect = lower value. z-score at 20 µM. 6.3% of 17,000 active;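 active means z-score of -3 or lower, meaning strong loss of probe binding signal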;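 further: His-tagged human IDE residues 42-1019 made in E. coli with 30 nM FL-6b probe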
# Target sequence (P14735 42-1019 limits assumed): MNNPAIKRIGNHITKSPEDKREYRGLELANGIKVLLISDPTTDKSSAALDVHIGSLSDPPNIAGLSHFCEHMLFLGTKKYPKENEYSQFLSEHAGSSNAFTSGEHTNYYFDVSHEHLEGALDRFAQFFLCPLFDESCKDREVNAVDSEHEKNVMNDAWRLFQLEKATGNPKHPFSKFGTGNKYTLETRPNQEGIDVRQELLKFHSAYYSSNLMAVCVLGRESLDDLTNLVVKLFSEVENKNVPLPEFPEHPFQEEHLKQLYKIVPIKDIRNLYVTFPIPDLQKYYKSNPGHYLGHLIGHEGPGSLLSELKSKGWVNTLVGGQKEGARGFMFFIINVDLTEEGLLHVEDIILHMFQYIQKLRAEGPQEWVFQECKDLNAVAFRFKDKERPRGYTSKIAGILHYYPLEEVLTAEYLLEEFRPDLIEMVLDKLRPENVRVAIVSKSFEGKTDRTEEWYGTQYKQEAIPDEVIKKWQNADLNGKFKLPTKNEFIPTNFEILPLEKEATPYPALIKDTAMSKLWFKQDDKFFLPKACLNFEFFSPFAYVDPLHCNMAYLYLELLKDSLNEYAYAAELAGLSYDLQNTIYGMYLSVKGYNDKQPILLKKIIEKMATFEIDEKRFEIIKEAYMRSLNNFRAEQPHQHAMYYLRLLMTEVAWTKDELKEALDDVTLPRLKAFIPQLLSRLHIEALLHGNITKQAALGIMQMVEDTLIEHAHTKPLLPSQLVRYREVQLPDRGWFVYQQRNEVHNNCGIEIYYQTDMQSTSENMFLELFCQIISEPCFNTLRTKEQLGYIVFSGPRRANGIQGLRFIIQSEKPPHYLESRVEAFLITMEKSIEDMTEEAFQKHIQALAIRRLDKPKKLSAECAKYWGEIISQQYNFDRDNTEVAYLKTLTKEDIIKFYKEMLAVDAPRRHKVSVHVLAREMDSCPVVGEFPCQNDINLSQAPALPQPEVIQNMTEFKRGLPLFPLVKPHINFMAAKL
# * = called active by the depositor. The full list was thinned out, with hits kept by preference.
SMILES,IDE exosite inh
COc1ccc(C#Cc2ccc([C@@H]3[C@@H](CO)N4CCCCN(C)C[C@H]34)cc2)cc1,0.27
C[C@H](CO)N1C[C@H](C)[C@H](CN(C)C(=O)[C@H](Cc2ccccc2)N(C)C)OCc2ccccc2-c2c(n(C)c3ccccc23)C1=O,-1.3
COCC(=O)N1CC(=O)N2[C@H](CO)[C@H](c3ccc(C#Cc4cccnc4)cc3)[C@H]2C1,2
OC[C@@H]1[C@H](c2ccc(C#Cc3ccccc3F)cc2)[C@@H]2CN(Cc3cncnc3)CCCCN12,-3.5*
O=C(CN1CCOCC1)N1CCCCN2[C@H](CO)[C@@H](c3ccc(Br)cc3)[C@@H]2C1,1.1
O=C(c1cccnc1)N1CC(=O)N2[C@H](CO)[C@@H](c3ccc(-c4cccnc4)cc3)[C@H]2C1,0.23
Cc1ccccc1-c1ccc([C@@H]2[C@@H](CO)N3C(=O)CN(C(=O)Cc4ccccn4)C[C@@H]23)cc1,-20*
Cc1cccc(-c2ccccc2[C@H]2[C@@H](C#N)N(c3ncc(-c4ccccc4)s3)[C@@H]2CO)c1,-0.17
C/C=C/c1ccc([C@H]2[C@@H](CO)N(C(=O)C3CC3)[C@H]2CN(C)S(C)(=O)=O)cc1,5.7
COc1ccc(NC(=O)N(C)C[C@@H]2OCc3ccccc3-c3ccccc3C(=O)N([C@@H](C)CO)C[C@H]2C)c(OC)c1,-0.3
CCc1cnc(N2[C@@H](C#N)[C@@H](c3ccc(C4=CCCC4)cc3)[C@@H]2CO)s1,6.3
CCCC#Cc1ccc([C@H]2[C@@H](CO)N3C(=O)CN(C(=O)c4ccccn4)C[C@H]23)cc1,3.1
O=S(=O)(Cc1ccccc1)N1CCCCN2[C@H](CO)[C@@H](c3ccc(C#Cc4ccccc4)cc3)[C@@H]2C1,-0.14
COc1cccc(C#Cc2ccc([C@H]3[C@@H](CO)N4C(=O)CN(S(=O)(=O)c5ccccc5C)C[C@@H]34)cc2)c1,4.6
O=C(c1ccncc1)N1CCCCN2[C@H](CO)[C@H](c3ccc(C#Cc4ccccn4)cc3)[C@@H]2C1,-0.33
COCC#Cc1ccc([C@H]2[C@H](CO)N3CCCCN(S(=O)(=O)c4ccccc4F)C[C@@H]23)cc1,1.1
CCCNC(=O)N1CC2(CCN(Cc3nccs3)CC2)c2c([nH]c3cc(OC)ccc23)[C@H]1CO,-0.59
Cc1ccccc1-c1ccc([C@@H]2[C@H](CO)N3C(=O)CN(C(=O)NC4CCCC4)C[C@@H]23)cc1,-8.1*
O=C(C1CCC1)N1CC(=O)N2[C@@H](CO)[C@H](c3ccc(C#CCc4ccccc4)cc3)[C@@H]2C1,-0.22
COc1cccc(C#Cc2ccc([C@H]3[C@H]4CN(C(=O)Cc5ccccc5)CC(=O)N4[C@H]3CO)cc2)c1,-1.8
N#C[C@@H]1[C@H](c2ccccc2-c2cccc(F)c2)[C@H](CO)N1C(=O)NC1CCCCC1,-0.91
O=C(C1CCC1)N1CC(=O)N2[C@H](C1)[C@@H](c1ccc(-c3cccnc3)cc1)[C@@H]2CO,-1.7
O=C(c1cccc(F)c1)N1CC(=O)N2[C@@H](CO)[C@H](c3ccc(-c4ccccc4)cc3)[C@@H]2C1,2.4
COC(=O)c1ccc(CN2CC(=O)N3[C@H](C2)[C@@H](c2ccc(Br)cc2)[C@@H]3CO)cc1,1.4
COCC(=O)NC[C@@H]1[C@@H](c2ccc(-c3ccccc3)cc2)[C@@H](CO)N1C(C)=O,-1.7
SMILES,IDE exosite inh
O=C(Nc1ccccc1F)N1CC(=O)N2[C@H](CO)[C@H](c3ccc(C#Cc4ccc(F)cc4)cc3)[C@H]2C1,1.9
OC[C@@H]1[C@H](c2ccc(C3=CCCCC3)cc2)[C@@H]2CN(CCC(F)(F)F)CCCCN12,2
COc1ccc2c3c(n(C)c2c1)[C@H](CO)N(Cc1cccnc1)CC31CCN(C(=O)NC(C)C)CC1,-3*
N#Cc1ccc(-c2ccc([C@@H]3[C@H](CO)N4C(=O)CNC[C@@H]34)cc2)cc1,-1.4
Cc1ccc(S(=O)(=O)N2C[C@H](O)COC[C@H]3O[C@H](CC(=O)NCc4ccc5c(c4)OCO5)CC[C@@H]32)cc1,0.18
O=S(=O)(c1cccs1)N1CCCCN2[C@H](CO)[C@H](c3ccc(/C=C/c4ccccc4)cc3)[C@H]2C1,-0.77
Cc1ccccc1-c1ccc([C@H]2[C@@H](CO)N3C(=O)CN(C(=O)c4ccccc4)C[C@@H]23)cc1,-8.3*
O=C(Nc1cccc(F)c1)N1CC(=O)N2[C@H](CO)[C@@H](c3ccc(C#CC4CC4)cc3)[C@@H]2C1,-0.42
COc1cccc(-c2ccc([C@@H]3[C@H](CO)N4C(=O)CN(C(=O)c5ccncc5)C[C@@H]34)cc2)c1,-1.8
O=C(CC1CC1)N1CC(=O)N2[C@H](C1)[C@H](c1ccc(C#Cc3ccc(F)cc3)cc1)[C@@H]2CO,-1.7
O=C(Nc1ccccc1F)N1CCCCN2[C@H](CO)[C@H](c3ccc(C#Cc4cccnc4)cc3)[C@H]2C1,-6.9*
CO[C@@H]1CN(C)C(=O)c2ccc(NC(=O)c3nc4ccccc4s3)cc2OC[C@H](C)N(Cc2cccnc2)C[C@@H]1C,-0.88
O=C(Nc1ccccc1)N1CC(=O)N2[C@H](CO)[C@@H](c3ccc(-c4ccc(F)cc4)cc3)[C@@H]2C1,2.1
COc1cccc(C#Cc2ccc([C@H]3[C@@H](CO)N4C(=O)CN(C(=O)Cc5cccnc5)C[C@H]34)cc2)c1,-2
O=C(Cc1ccccn1)N1CC(=O)N2[C@H](C1)[C@H](c1ccc(C#CC3CC3)cc1)[C@@H]2CO,0.55
Fc1ccc(CN2[C@@H]3CNC[C@H]2C3c2ccc(-c3ccncc3)cc2)cc1 (some centres not stated),2.2
CC(=O)NC[C@@H]1[C@@H](c2ccc(C3=CCCC3)cc2)[C@@H](CO)N1C(=O)CN(C)C,0.85
COc1ccccc1-c1ccc([C@@H]2[C@H](CO)N3CCCCN(C(=O)CN4CCOCC4)C[C@@H]23)cc1,-15*
O=C(NCC[C@@H]1CC[C@@H](NC(=O)c2ccccc2F)[C@@H](CO)O1)c1cnccn1,1.2
COc1ccc(NC(=O)N2CCCCN3[C@H](CO)[C@H](c4ccc(-c5ccccc5F)cc4)[C@H]3C2)cc1,0.79
C[C@@H]1CN([C@H](C)CO)C(=O)c2cc(C#Cc3ccccc3)cnc2O[C@@H]1CN(C)C(=O)c1ccccc1,-1.8
CC(C)NC(=O)N1[C@H](CO)[C@H](c2ccccc2-c2ccc(F)cc2)[C@@H]1C#N,-1.3
CC(C)[C@@H]1C/C=C\C[C@@H](c2ccc(F)cc2)NC(=O)[C@H](C)CC(=O)N1,1
Cc1cccc(-c2ccc([C@H]3[C@@H](CO)N4CCCCN(S(=O)(=O)c5ccccc5C)C[C@H]34)cc2)c1,-0.56
COc1ccc(-c2ccc([C@@H]3[C@H]4CN(C(=O)C5CCCC5)CC(=O)N4[C@H]3CO)cc2)cc1,-1.1
SMILES,IDE exosite inh
Cc1ccc(-c2ccc([C@@H]3[C@@H](CO)N4C(=O)CN(C(=O)c5ccncc5)C[C@@H]34)cc2)cc1,2
O=C(c1ccccc1F)N1CC(=O)N2[C@H](CO)[C@H](c3ccc(C#Cc4ccccc4)cc3)[C@H]2C1,-2.4
Cc1ccc(CN2CC(=O)N3[C@@H](CO)[C@H](c4ccc(-c5cccnc5)cc4)[C@@H]3C2)cc1,-3.1*
CCC(=O)N1[C@H](C#N)[C@H](c2ccccc2-c2ccccc2)[C@@H]1CO,0.86
COc1ccc(C#Cc2ccc([C@H]3[C@@H](CO)N4C(=O)CN(C(C)=O)C[C@@H]34)cc2)cc1,3.9
COc1ccccc1-c1ccc([C@@H]2[C@H]3CN(C(=O)c4cccnc4)CCCCN3[C@H]2CO)cc1,-4.7*
COCC(=O)Nc1ccc2c(c1)C(=O)N(C)C[C@@H](OC)[C@H](C)CN(C(=O)c1ccncc1)[C@H](C)CO2,-0.7
COc1ccc(-c2ccc([C@H]3[C@@H](CO)N4C(=O)CN(C(=O)Cc5ccccn5)C[C@@H]34)cc2)cc1,0.65
CC(C)NC(=O)Nc1ccc2c(c1)C(=O)N([C@H](C)CO)C[C@@H](C)[C@@H](CN(C)C(=O)C1CCCCC1)OCCCC[C@H](C)O2,2.2

# Screening data: PubChem BioAssay, Broad Institute
